A selection: hits, their analogues and other compounds. The true share with any hit is near 4.8%.
SMARCA2 act: activators of SMARCA2 function. MG213 cells, MMTV-luciferase reporter, dexamethasone, overnight. activation, % at 9.1 µM. 370,000 compounds, 1% hits. AID 652017; in the data active = activation above about 7.8%
hcDAF12 agonist: activators of H. contortus DAF-12 nuclear receptor | HEK293 hcDAF-12 lit1-tk-luc reporter, luminescence; 0% DMSO, 100% Δ7-dafachronic acid | activation, % at 6.8 µM | 370,000 compounds, 1.4% hits | AID 652067;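 active = activation above the mean of all tested compounds plus 3 SD, cut at about 5.5% in these data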
hgDAF-12 ag: activates the H. glycines DAF-12 receptor ligand-binding domain. HEK293 GAL4-hgDAF12 UAS-luciferase reporter, agonist luminescence; normalized to butyrate control. activation, % at 6.8 µM. 370,000 compounds, 1.8% hits;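 active = activation above a cutoff set at the mean of all screened compounds plus 3 SD, cut at about 10% in these data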
ssDAF12 agonist: S. stercoralis DAF-12 activation, primary screen; 370,000 compounds, 1% hits; activation, % at 6.8 µM; HEK293 ssDAF-12/GRIP1 lit1-tk-luc reporter, luminescence; % of 3 µM dafachronic acid response;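 active = activation above the mean over all tested compounds plus 3 SD, cut at about 0.9% in these data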
DAX1 inh-1: inhibitors of human orphan nuclear receptor DAX1 (NR0B1); P51843; HEK293 Gal4-DAX1 luciferase reporter, luminescence; inhibition, % at 6.75 µM; 340,000 compounds, 0.99% hits; AID 504766;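 active = inhibition above the mean over all tested compounds plus 3 SD, cut at about 4.2% in these data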;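 note: inhibition shows as a rise in luminescence from relieved DAX1 repression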
Target sequence (P51843 207-470 limits assumed): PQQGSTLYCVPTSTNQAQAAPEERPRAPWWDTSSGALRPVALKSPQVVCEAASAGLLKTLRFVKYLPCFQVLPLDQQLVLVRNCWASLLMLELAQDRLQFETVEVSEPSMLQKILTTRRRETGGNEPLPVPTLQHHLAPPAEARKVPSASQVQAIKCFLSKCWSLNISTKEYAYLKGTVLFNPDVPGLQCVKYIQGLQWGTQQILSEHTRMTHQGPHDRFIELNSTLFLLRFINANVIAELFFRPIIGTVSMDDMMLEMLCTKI
DAX1 inh-2: DAX1 (NR0B1) inhibition, primary screen; 370,000 compounds, 1.1% hits; AID 652010; HEK293T StAR-luciferase reporter, SF-1/DAX-1 repression relief; inhibition, % at 6.8 µM;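 active = inhibition above the mean over all tested compounds plus 3 SD, cut at about 3.6% in these data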;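 note: higher inhibition means more luminescence from relief of DAX-1 repression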
Large screens that a line does not name were inactive.

CCOC(=O)/C=C1\SCC(=O)N1CC(O)CN1C(=O)CS/C1=C/C(=O)OCC (configuration not stated)	none
COc1cccc(/C(O)=C/c2nc3ccc(C(=O)NCCc4cccc(C)c4)cc3[nH]c2=O)c1	ssDAF12 agonist 1.1
CC1CCC(=O)N(CCSc2ccccc2)CC1 (configuration not stated)	hcDAF12 agonist 6.2
CCN(CC(=O)Nc1c(F)cccc1F)C(=O)CCCc1nc2ccccc2c(=O)[nH]1	none
Cc1cc2nc(-c3cccc(Br)c3)c(CC3CCCCC3)n2c(C)c1Br	ssDAF12 agonist 1.6 (no result: DAX1 inh-1)
O=C(CC1NCCc2ccccc21)Nc1ccc(Oc2ccccc2)cc1 (configuration not stated)	none
COCCCN(C(=O)C1CCCCC1)c1c(N)n(Cc2ccccc2)c(=O)[nH]c1=O	none
Cc1nnc(NC(=O)Nc2cccc(Cl)c2)s1	hgDAF-12 ag 11.2
CC(=O)Nc1cc2c(cc1Cl)-c1ccc(F)cc1C2O (configuration not stated)	ssDAF12 agonist 1.5
COc1cccc(/C=N/n2c(=O)[nH]c3ccccc32)c1OC	DAX1 inh-1 4.9
CCCc1nc2ccc(Br)cn2c1Cc1ccccc1	none (no result: DAX1 inh-1)
CN(C)c1cccc(-c2nnc(SCCCC#N)o2)c1	hgDAF-12 ag 11
COc1ccc(CNC(=S)Nc2ccc3nc(N4CCOCC4)cc(C)c3c2)cc1	none
COc1cccc(CC(=O)Nc2ccc3c(c2)c(=O)n(C)n3-c2ccc(C(C)(C)C)cc2)c1	ssDAF12 agonist 4.1 (no result: DAX1 inh-1)
Cc1cccc(/C=N/NC(=O)c2ccc(Br)cc2)c1	hgDAF-12 ag 12
C=CCn1cnnc1SCC(=O)N(C)CC1COc2ccccc2O1 (configuration not stated)	none
Cc1ccc(NC(=O)Nc2ccc3c(c2)OCO3)nc1	hgDAF-12 ag 12.9
CCc1cccc(C)c1NC(=S)NCCc1c(C)[nH]c2ccc(C)cc12	none
CC1=NN(C(N)=S)C(=O)C1N=Nc1ccc(Cl)cc1 (configuration not stated)	hgDAF-12 ag 11.3
CCOc1ccccc1/C=N/Nc1cc(C)nc2ccc(C)cc12	none
O=C(CSc1nc2c([nH]c3ccccc32)c(=O)n1-c1ccccc1)N1CCOCC1	hcDAF12 agonist 6.0
O=C(N=Nc1c(O)[nH]c2ccccc12)c1ccc(CN2CCOCC2)cc1	none
CC(=O)c1ccc(NC(=O)Nc2ccccc2)cc1	hgDAF-12 ag 13, DAX1 inh-2 3.6
N#CNC(=Nc1cccc(F)c1)SCc1ccccc1	none
O=C(Nc1nc(-c2ccccc2)ns1)c1ccncc1	DAX1 inh-1 8.4
N/C(=N\OC(=O)c1cc([N+](=O)[O-])ccc1Cl)c1ccccn1	none
C/C(CC(=O)Nc1ccc(C)c(Cl)c1)=N\NC(=O)C1CCCCC1	none
COC(=O)c1ccc2[nH]c(C)cc(=O)c2c1	none
CCCCC#Cc1ccccc1CC(=O)Nc1ccccc1	none
CC1C(c2ccccc2)N(C)CCC12NC(=O)NC2=O (configuration not stated)	none
C=C(CN(C)C)C(=O)c1ccc(C)cc1C	none
CC1CCC(NC(=O)Cn2ncc3ccccc32)CC1 (configuration not stated)	DAX1 inh-1 6.5
COc1cc2c3nnc(-c4ccc(F)cc4)c-3cn(Cc3ccccc3)c2cc1OC	SMARCA2 act 18.6
Cc1ccc(Cc2c(-c3ccccc3)nc3cc(C)c(Br)c(C)n23)cc1	ssDAF12 agonist 1.3 (no result: DAX1 inh-1)
N#CC1(NC(=O)CSc2nc3ccccc3o2)CCCCC1	DAX1 inh-1 4.9
CN(C)c1ccc(C=NN2CCCCCC2)cc1	none
CCN(Cc1nc2ccccc2n1C)c1ccccc1	ssDAF12 agonist 2.1
COC(=O)c1ccc2nc(-c3ccc(C)cc3)c(Cc3cccc(F)c3)n2c1	SMARCA2 act 7.9 (no result: DAX1 inh-1)
CC(=O)c1ccc(S(=O)(=O)N2CCN(CCOc3ccc(Br)cc3)CC2)cc1	none
CC(=O)c1c(C)[nH]c(C(=O)Nc2ccc(S(=O)(=O)N(C)C)cc2)c1C	none
O=C1/C(=C/N(C(=O)c2ccco2)c2ccc(Br)cc2)Sc2ccccc21	DAX1 inh-1 4.7 (no result: SMARCA2 act, hcDAF12 agonist, hgDAF-12 ag, ssDAF12 agonist, DAX1 inh-2)
O=[N+]([O-])c1ccc(NC(=S)N2CCCC2)cc1	none
CCOc1ccc2nc(SCC(=O)N(C)C)[nH]c2c1	SMARCA2 act 7.9

Screens from PubChem BioAssay.
